EPAC2 antagonist: antagonists of human EPAC2. EPAC2 GEF exchange of Rap1B-BODIPY-GDP, fluorescence. Potency, µM (titrated, usually from 114 µM), for the others: top-dose activity, negative = inhibition, usual class: inhibitors. Q8WZA2. 360,000 compounds, 0.18% hits. AID 720708; further: potency means the concentration at half of the fitted maximal effect; on the % scale 0 is the no-effect control and ±100 the full control effect; nearly all actives have a fitted effect of over 45% in size
USP1-UAF1 inh: blocks the human USP1/UAF1 deubiquitinase complex | AID 743255 | Potency, µM (top dose mostly 57.1 µM), inactives show at the highest dose activity change, negative = inhibition, usual class: inhibitors | 390,000 compounds, 0.23% hits | recombinant USP1/UAF1, Ub-Rhodamine cleavage fluorescence | O94782; further: potency means the concentration at half of the fitted maximal effect; on the % scale 0 is the no-effect control and ±100 the full control effect; nearly all actives have a fitted effect of over 60% in size
Target sequence (O94782 whole entry, looked up): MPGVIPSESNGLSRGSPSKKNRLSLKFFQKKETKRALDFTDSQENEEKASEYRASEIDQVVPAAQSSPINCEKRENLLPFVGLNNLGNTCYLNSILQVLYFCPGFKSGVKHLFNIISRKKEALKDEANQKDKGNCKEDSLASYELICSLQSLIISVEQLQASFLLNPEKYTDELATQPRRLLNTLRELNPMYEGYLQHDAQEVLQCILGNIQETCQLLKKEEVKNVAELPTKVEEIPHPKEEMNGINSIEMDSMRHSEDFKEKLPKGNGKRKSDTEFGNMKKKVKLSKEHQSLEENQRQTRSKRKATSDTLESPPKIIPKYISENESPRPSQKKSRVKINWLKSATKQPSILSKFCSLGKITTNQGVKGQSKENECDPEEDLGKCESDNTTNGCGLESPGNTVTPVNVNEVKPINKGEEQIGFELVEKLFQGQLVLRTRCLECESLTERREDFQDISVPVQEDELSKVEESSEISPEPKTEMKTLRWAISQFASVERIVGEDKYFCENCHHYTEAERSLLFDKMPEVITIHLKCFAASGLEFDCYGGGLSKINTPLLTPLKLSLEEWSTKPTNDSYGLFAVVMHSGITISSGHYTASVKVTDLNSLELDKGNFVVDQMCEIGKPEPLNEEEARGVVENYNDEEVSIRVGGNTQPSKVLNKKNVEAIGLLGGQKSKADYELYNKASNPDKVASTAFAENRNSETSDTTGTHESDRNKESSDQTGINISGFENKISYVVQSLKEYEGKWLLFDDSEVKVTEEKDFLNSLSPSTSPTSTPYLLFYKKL
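USP1/UAF1 complex at 1 nM was preincubated with compound for 15 min at room temperature, then Ub-Rho substrate (150nM final) was added. Fluorescence (480/540 nm) was read kinetically, 6 reads every 60 seconds.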
EPAC2 ag: agonists of human EPAC2 (RAPGEF4). Q8WZA2. Potency, µM (series often up to 154 µM), for inactives: top-dose activation, hits mostly activators. 360,000 compounds, 0.079% hits. EPAC2 activation, biochemical qHTS; response scale: 100% = 6.5 mM cAMP response. AID 720711; further: potency means the concentration at half of the fitted maximal effect; nearly all actives have a fitted effect of over 50% in size
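Compounds were titrated in qHTS against a Rap1B-BODIPY-GDP (250 nM) complex with EPAC2 (100 nM) and GDP (50 uM). BODIPY-GDP release tracked at 480/540 nm over 30 min at room temperature, normalized to 6.5 mM cAMP.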
EPAC1 antagonist: antagonists of human EPAC1 | EPAC1 GEF assay, Rap1b-BODIPY-GDP exchange fluorescence | Potency, µM (series often up to 115 µM), inactives show at the highest dose activity change, negative = inhibition, actives largely listed as inhibitors | 360,000 compounds, 0.14% hits | AID 720709;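 further: potency means the concentration at half of the fitted maximal effect; plate controls were vehicle for no effect and positive control for full effect; nearly all actives have a fitted effect of over 50% in size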
Coupling enz: counter-screen for Giardia aldolase inhibitors: coupling enzyme system. coupling enzyme system counterscreen, AmpLite Red fluorescence. 290,000 compounds, 0.67% hits. activity change, negative = inhibition, % at 58.2 µM, hits read low; in the data active means activity change below about -30%; further: on the % scale 0 is the no-effect control and ±100 the full control effect
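Coupling enzymes only (glyceraldehyde-3-phosphate) + compound, at 57.5 uM final, 10 min RT; add substrate/coupling/AmpLite Red mix, 20 min RT; fluorescence ex 525/em 598 nm. Actives flag coupling-system interference.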
EPAC1 ag: activates human EPAC1 exchange factor; Potency, µM (series often up to 154 µM), for inactives: at the highest dose activation, hits mostly activators; O95398; 360,000 compounds, 0.073% hits; EPAC1 agonist qHTS, biochemical assay; response scale: 100% = response to 6.5 mM cAMP; further: potency means the concentration at half of the fitted maximal effect; nearly all actives have a fitted effect of over 60% in size
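EPAC1 100 nM, Rap1B–BODIPY-GDP 250 nM, unlabeled GDP 50 uM; compound titration; 5 min RT; kinetic read ex480/em540 at 5-min intervals ×30 min; data normalized to 6.5 mM cAMP agonist control.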
The depositor's hits bear a star; ? = inconclusive; . = no result shown; ! = a repeat was not active; [ ] = dose if it differs, or a comment. Shown are actives, neighbours in structure and some others; about 0.87% of the full set was active somewhere. Unless noted, the call rests on the fitted dose curve; in most records, active means well fitted curve in the direction sought with a large enough effect; inconclusive means small, poorly fitted or top-dose-only effect, or another doubt; inactive means no such curve, though single readings can be large; an effect the other way counts as inactive or inconclusive.

SMILES | EPAC2 antagonist | USP1-UAF1 inh | EPAC2 ag | EPAC1 antagonist | Coupling enz | EPAC1 ag
CCC(CN(C)C)Oc1cc(NCc2ccccc2)c2ncn(C(C)C)c2c1 (stereo not given) | 15% | 28µM* | 1% | ? | . | -6%
O=S1(=O)N=C(N/N=C/c2ccccn2)c2ccccc21 | -2% | 1% | 5% | -12% | -32* | 2%
Cc1cc(C)c2nc(N3CCCN(C(=O)c4ccco4)CC3)c(C#N)cc2c1 | -6% | -32% | 13% | -6% | -39* | 7%
CCc1ccccc1NC(=O)Cn1c(=O)n(-c2ccc(C)cc2)c(=O)c2cc(OC)c(OC)cc21 | . | -22% | . | . | . | .
O=c1oc2ccccc2cc1-c1nc2c(s1)CCc1ccccc1-2 | -4% | -24% | 6% | -4% | -81* | 16%
Cc1ccc2c(c1)CCCN2C(=O)Nc1ccc2c(c1)OCO2 | -3% | -19% | 4% | -5% | -40* | 5%
CCOC(=O)N1CCc2c(sc(NCc3ccc(N(C)C)cc3)c2C(=O)Nc2ccc(OC)cc2)C1 | . | 28µM* | . | . | . | .
CCOC(=O)N1CCN(S(=O)(=O)N2CCCC(C(=O)NCCc3ccccc3)C2)CC1 (stereo not given) | -5% | -19% | 4% | -21% | 1 | 5%
O=C(NCc1cccc(F)c1)c1cccc2c1C(=O)c1ccc(N3CCOCC3)cc1S2(=O)=O | -1% | -28% | 89µM* | -12% | . | 7%
CCCCN(CCCC)C(=O)c1cc2ccccc2c(=O)o1 | 12% | -5% | -12% | 1% | 4 | 4%
COc1ccc(S(=O)(=O)N(C)C[C@H]2Oc3c(NS(=O)(=O)c4ccc(F)cc4)cccc3C(=O)N([C@H](C)CO)C[C@@H]2C)cc1 | -17% | -27% | 3% | -9% | . | 5%
C=CCN1C=CC(=C/C=C(/C#N)C(=O)OCC)C=C1 | 3% | 28µM* | 28% | -2% | -5 | 24%
C=CCOc1c(Cl)cc(CNc2ccc(N(C)C)cc2)cc1OC | -4% | ? | -2% | 8% | -79* | -11%
Cc1ccsc1C(=O)NNC(=O)COc1ccccc1Cl | -4% | -6% | 2% | -14% | . | 8%
Cn1c2c(c(=O)n(C)c1=O)[C@@]1(C(=O)Nc3ccccc31)C(C#N)=C(N)O2 | 10% | -17% | 3% | 7% | -50* | 12%
O=[N+]([O-])c1cc(Cl)ccc1Sc1cccc2cccnc12 | 2% | -29% | 7% | 7% | -23 | 1%
Cc1cc(=O)oc(C)c1C(=O)O | -4% | 6% | 1% | 4% | 3 | 7%
C=CC(C1=CC(=O)C(OC)=C(OC)C1=O)c1ccccc1 (stereo not given) | . | . | . | . | -80* | .
CC(=O)/C(N=Nc1ccc(SC(F)F)cc1)=C(\C)O | -8% | 0% | -5% | 1% | -3 | -4%
C=CC(C1=CC(=O)C(OC)=CC1=O)c1ccccc1 (stereo not given) | . | . | . | . | -53* | .
CCC(=O)NC(NC(=S)Nc1cccc2cccnc12)C(Cl)(Cl)Cl (stereo not given) | -5% | -10% | 16% | -16% | -8 | 9%
COc1nc(=O)n(C2OC(CO)C(O)C2O)cc1C (stereo not given) | -3% | 1% | -1% | -21% | . | 10%
CC(C)C1=C2OC(N)=C(C#N)C(C#N)=C2C(C)CC1 (stereo not given) | 4% | ? | -37% | 3% | -39* | 3%
O=C(/C=C/c1c(Cl)nc2ccccn12)N1CCN(c2ccc(F)cc2)CC1 | -3% | -13% | -4% | -9% | 2 | 2%
CC(C)(C)/C(O)=C/c1nc2ccccc2[nH]c1=O | -2% | -12% | 4% | -4% | 5 | 3%
SMILES | EPAC2 antagonist | USP1-UAF1 inh | EPAC2 ag | EPAC1 antagonist | Coupling enz | EPAC1 ag
Cc1ccc(NC(=O)c2ccc(-n3cccn3)c([N+](=O)[O-])c2)cc1 | -15%[57.1 µM] | -4% | 18% | 0% | -12 | 8%
C=CCO/N=C(/C)c1ccc(Oc2cnccn2)cc1 | -11% | -5% | 4% | -2% | 2 | 12%
CC(C)N(C(=S)Nc1cccc(C(F)(F)F)c1)C(C)c1ccccn1 (stereo not given) | ? | 1% | 11% | ? | 2 | 3%
Cc1cccc(C)c1Nc1oc(-c2ccccc2)nc1-c1cccc2ccccc12 | . | . | . | . | 0 | .
Oc1ccccc1-c1nc(NCc2ccccc2)c2ccccc2n1 | 89µM* | 0% | 0% | ? | 1 | -30%
CCc1ccc(N=C2NC(=O)/C(=C/c3cc(Br)c(OCC(=O)O)c(OC)c3)S2)cc1 | -6% | -18% | -5% | ? | 10 | ?
Nc1n[nH]c(-c2ccc(Br)cc2)c1Cl | -2% | -15% | 0% | 9% | 2 | -8%
O=C(NC1CCCCCCC1)c1ccccc1-c1ccccc1 | 1% | -6% | -2% | 13% | -36* | 9%
N#C/C(=C/c1ccc(N2CCCCC2)o1)C(=O)Nc1ccc(Cl)cc1 | 5% | 28µM* | 100µM* | 1% | 3 | 100µM*
CC1=C(C(=O)OC(C)C)C2(O)C(=O)c3ccccc3C2(O)N1 (stereo not given) | -5% | -9% | 2% | -6% | -4 | 4%
CCOC(=O)C1=C(C)N=c2s/c(=C\c3ccc(OCC(=O)O)cc3)c(=O)n2C1c1ccc(OC(C)C)cc1 (stereo not given) | 3% | ? | -29% | 56µM* | 5 | -10%
